NS1 function inh: influenza NS1 inhibition; Potency, µM (doses to about 46.1 µM); actives 0.4% (n = 270,000); note: actives are rising curves; nearly all actives have a fitted effect of over 50% in size
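In this qHTS, NS1 from influenza A is expressed in budding yeast, where it slows growth. Cells are switched from glucose to 2% galactose medium (pH 6.0, -URA), treated with compound, and growth recovery is read at OD600.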
Pf growth 96h: inhibits malaria parasite growth, 96 h | P. falciparum luciferase reporter growth, 96 h | Potency, µM (doses to about 28.7 µM), most hits filed as inhibitors | actives 6.9% (n = 320,000) | AID 504834; active = well fitted inhibition curve with a large enough effect; inconclusive = small, poorly fitted or top-dose-only effect, or another doubt; inactive = no such curve, though single readings can be large or run the other way
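Parasite growth measured via integrated firefly luciferase reporter in P. falciparum. Infected erythrocytes at 2% hematocrit, 0.05% parasitemia final were treated 96 hours at 37 C under 5% CO2, and luminescence was read.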
Pf growth 48h: inhibits P. falciparum growth in the first generation, 48 h | P. falciparum luciferase growth in erythrocytes, 48 h | Potency, µM (top dose mostly 28.7 µM), most hits filed as inhibitors | actives 5.9% (n = 310,000); active = well fitted inhibition curve with a large enough effect; inconclusive = small, poorly fitted or top-dose-only effect, or another doubt; inactive = no such curve, though single readings can be large or run the other way
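Here the parasites carry a stable luciferase gene and grow inside erythrocytes in Albumax-based RPMI medium with compound for one erythrocytic cycle. Activity is scored as loss of luminescent signal.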
CHX counter: counter-screen hit for Shiga toxin inhibitors, cycloheximide; AID 2314; max response, %; actives 12% (n = 300,000); cell reporter, cycloheximide protein synthesis inhibition counterscreen; in the data active = max response mostly above about 13%, no sharp cut-off; inactive = mostly below about 14%; note: read at 38.3 µM for the half of the compounds with a filed dose
Shiga toxin inh: Shiga toxin inhibition | Vero cells, Shiga toxin protein synthesis inhibition reporter | inhibition, % at 38.7 µM | actives 9.2% (n = 290,000); in the data active = inhibition mostly above about 28%, no sharp cut-off; inactive = mostly below about 43%
SARS PLP yeast: SARS-CoV PLP inhibition in yeast. actives 0.19% (n = 330,000). Potency, µM (highest dose often 32.9 µM), most hits filed as activators. S. cerevisiae expressing SARS-CoV PLpro, growth rescue; note: nearly all actives have a fitted effect of over 55% in size
Each line names hits and unclear results; the compound was inactive in the other large screens. In the library only some 21% were active in any assay of this set; here they are far more common. Unless noted, calls come from the whole dose curve.

Cc1cc(C(=O)Nc2ccccc2)oc1C	Pf growth 96h inconclusive, CHX counter 38.7, Shiga toxin inh 120.9
O=C1CC(c2ccc(F)cc2)Sc2nc(-c3ccccc3)c(-c3ccccc3)n21 (stereo unspecified)	none
O=C(CN1C(=O)C2C3C=CC(C3)C2C1=O)OCC(=O)c1ccccc1 (stereo unspecified)	CHX counter 21.0, Shiga toxin inh 37.4
CC1COC(C)(CC(=O)NN2C(=O)c3ccccc3C2=O)O1 (stereo unspecified)	Pf growth 96h 2.6µM
CCOC(=O)c1cccc(NC(=O)c2cccs2)c1	none (no result: Pf growth 96h, Pf growth 48h)
Cc1cccc(CSc2nn3c(=O)c(C)nnc3s2)c1	Pf growth 96h inconclusive, Pf growth 48h 10µM
Cc1nn(-c2ccccc2)c(Cl)c1C(=O)NCCCCNC(=O)c1c(C)nn(-c2ccccc2)c1Cl	Pf growth 48h 13.1µM (no result: Pf growth 96h)
O=C(Nc1ccncc1)c1ccc(Cl)c(S(=O)(=O)N2CCc3ccccc32)c1	Pf growth 96h 3.7µM, Pf growth 48h 3.3µM (no result: NS1 function inh, CHX counter, Shiga toxin inh)
CCCC[n+]1ccn(-c2nc3c([N+](=O)[O-])cccc3n2C)c1	Pf growth 96h 2.1µM, Pf growth 48h 13µM
CSc1ncccc1C(=O)OCc1ccccc1Cl	CHX counter 41 (no result: NS1 function inh)
CCCc1c(C(=O)N/N=C/c2ccc(C)s2)nnn1-c1nonc1N	SARS PLP yeast inconclusive
Cc1ccc(Nc2nc(NCCO)c3ccccc3n2)cc1C	Pf growth 96h inconclusive, Pf growth 48h 0.47µM (no result: Shiga toxin inh)
CN(C#N)c1nc(Cl)nc(Nc2cccc(Cl)c2)n1	none
Cc1cccc(CN2CCN(Cc3cccc(-n4cccn4)c3)CC2CCO)n1 (stereo unspecified)	Pf growth 96h 4.1µM
Cc1ccc(Sc2cc(C)nc(-c3ccccn3)n2)cc1	Pf growth 96h inconclusive, Pf growth 48h inconclusive, CHX counter 30.8
Cc1ccc(C(c2nnnn2CC2CCCO2)N2CCN(c3cccc(C)c3C)CC2)cc1 (stereo unspecified)	Pf growth 48h 13µM (no result: Pf growth 96h)
CC1=C(C(=O)Nc2ccccc2)C(c2ccc(C)o2)n2ncnc2N1 (stereo unspecified)	none (no result: Pf growth 48h)
O=Cc1cc(N=Nc2ccccc2Cl)ccc1O	Pf growth 48h inconclusive, CHX counter 34
COc1ccc(CN2CCN(Cc3ccon3)CC2CCO)c(C)c1C (stereo unspecified)	none
Cc1ccc2cc(CCNC(=O)c3cccs3)c(=O)[nH]c2c1	CHX counter 25
CCN(CC)c1ccc2c(C)c(Cl)c(=O)oc2c1	Pf growth 96h inconclusive
Cc1nc(=O)c(-c2ccccc2)c(C)n1-c1cccc(C(=O)O)c1	none
CCSc1nnc(NC(=O)CSc2nc3c(cc2C#N)CCCC3)s1	none
Cc1ccc(N2CCN(Cc3ccccc3)CC2=O)c(C)c1	Pf growth 96h inconclusive
Cc1ccc(NC(=O)/C(C#N)=C/c2ccc(Sc3nc(C)cc(C)n3)o2)cc1	none (no result: Pf growth 96h)
NC1=NC2=C(CCCC2)C2(CCCCC2)S1	Pf growth 48h 13µM
CCCC[C@@H]1CNCCN1CCc1cccc2ccccc12	Pf growth 96h inconclusive, Pf growth 48h inconclusive (no result: NS1 function inh, CHX counter, Shiga toxin inh)
CCOC(=O)C1(CCOc2ccccc2)CCN(Cc2cccc3c2OCO3)CC1	Pf growth 48h inconclusive
O=C(Nc1ccc2c(c1)ncn2-c1ccccc1)c1ccco1	CHX counter 38.2, Shiga toxin inh 44.8
CC(C)CNS(=O)(=O)c1ccc(C(=O)Nc2ccc3c(c2)OCCO3)cc1	Pf growth 96h inconclusive, Pf growth 48h inconclusive, CHX counter 54, Shiga toxin inh 97
O=C(OCc1c(F)cccc1Cl)c1cccnc1Cl	none
O=C(NCCS(=O)(=O)N1CCN(c2ccccc2)CC1)c1cccs1	none (no result: NS1 function inh, CHX counter, Shiga toxin inh)
O=C(Nc1cccnc1Cl)c1cc(-c2ccc(Br)cc2)on1	none
CC1(C)Cc2c(sc3[nH]c(=S)n(Cc4ccco4)c(=O)c23)CO1	Pf growth 96h 2.6µM
CCN(CC)CCOc1ccc(Cc2ccccc2)cc1	Pf growth 48h inconclusive (no result: NS1 function inh, CHX counter, Shiga toxin inh, SARS PLP yeast)
O=S1(=O)N=C(Nc2nc3c(s2)CCCC3)c2ccccc21	CHX counter 28, Shiga toxin inh 57
O=c1[nH]cnc(O)c1C(c1cccc([N+](=O)[O-])c1)c1c(O)nc[nH]c1=O	none
COc1cc(CN2CCCCC2C(=O)Nc2ccc(Oc3ccccc3)nc2)ccc1O (stereo unspecified)	Pf growth 48h inconclusive, CHX counter 55, Shiga toxin inh 81
O=c1c(-c2ccc(O)cc2)coc2cc(O)cc(O)c12	CHX counter 30.5, Shiga toxin inh 112.3
COc1ccc(C(c2sc3ncnn3c2O)N2CCN(c3ccccc3F)CC2)cc1OC (stereo unspecified)	Pf growth 48h inconclusive, CHX counter 20.3
CN(C)c1nc(N2CCN(c3ccccc3)CC2)c(C#N)c(=O)o1	none
CCC1(c2ccccc2)NC(=O)N(CC(=O)NNC(=O)COc2ccc(Cl)cc2C)C1=O (stereo unspecified)	Pf growth 48h inconclusive (no result: NS1 function inh, CHX counter, Shiga toxin inh)
Cn1c(N)c(C(=O)COC(=O)c2cc(-c3ccco3)nc3ccccc23)c(=O)n(C)c1=O	NS1 function inh inconclusive, Pf growth 96h inconclusive, Pf growth 48h inconclusive, CHX counter 21
Cc1nc2c(-c3ccc(F)cc3)c(C)nn2c(C)c1CCC(=O)N1CCOCC1	Pf growth 96h inconclusive (no result: Pf growth 48h)
CCc1ccc(S(=O)(=O)NCc2cccs2)cc1	none
Cc1cc(Cl)c2oc(C(=O)N(C)CCc3cnn(C)c3)c(C)c2c1	Pf growth 96h 10µM
O=C(CN1C(=O)CSc2ccc(S(=O)(=O)N3CCOCC3)cc21)NCc1cccnc1	none (no result: NS1 function inh)
COc1ccc(/C=C/C(=O)NC(=S)NNC(=O)c2cnccn2)cc1	Pf growth 96h inconclusive, Pf growth 48h 2.08µM, SARS PLP yeast inconclusive
O=C(NN1CCOCC1)c1ccc(F)cc1	none
CCn1c(C)cc(C(=O)COC(=O)c2ccccc2[N+](=O)[O-])c1C	none (no result: NS1 function inh, Pf growth 96h, Pf growth 48h, CHX counter, Shiga toxin inh)
Cc1ccc(C(=O)Nc2nccc(-c3cccs3)n2)cc1	CHX counter 28
CCCCN(CCCC)C(=O)c1c[nH]c2ccc(S(=O)(=O)Nc3cccc(Cl)c3C)cc2c1=O	none (no result: NS1 function inh, CHX counter, Shiga toxin inh)
O=S(=O)(NCc1ccccc1)[C@@H]1CC2C=CC1C2 (stereo partly specified)	none (no result: NS1 function inh, CHX counter, Shiga toxin inh)
Cc1cccc(NC(=S)N/C(=N/S(=O)(=O)c2ccccc2)c2ccccc2)c1	CHX counter 44, Shiga toxin inh 18 (no result: Pf growth 96h)
C/C(O)=C(/C=NCC(=O)O)C(=O)Nc1nccs1	none (no result: NS1 function inh)
CCc1ccc(-c2cc(C)no2)cc1S(=O)(=O)N1CCN(C(=O)c2ccco2)CC1	Pf growth 96h 9.3µM, Pf growth 48h inconclusive

Screening data (PubChem BioAssay)
